From article PMC4552634, “A New Set of Chemical Starting Points with Plasmodium falciparum Transmission-Blocking Potential for Antimalarial Drug Discovery” (PLoS ONE, 2015)
Hit rate of the full screen: of about 13,000 compounds, about 3,200 (25%) showed an effect of 50% or more. The list shows a part of the results.

Each compound was assayed on P. falciparum stage V gametocytes. Details: 48 h, 5 µM; inhibitor.
Set-up: BacTiter-Glo ATP luminescence viability of purified stage V gametocytes in 384-well plates, per cent inhibition versus DMSO
`Cc1cc(NCc2ccc(F)cc2)nc2cc(O)ccc12` [TCMDC-124412] was tested, and the “% Inhibition” value was 9.894%. In the case of `Cc1[nH]c2c(NCc3ccc(F)cc3)nccc2c1C` [TCMDC-132310], the “% Inhibition” value is reported as 15.19%. In the case of `Cc1ccc(C)c(CN2CCC(CNC(=O)c3cc4ccc5cccnc5c4[nH]3)CC2)c1` [TCMDC-125280], the “% Inhibition” value is reported as 17.56%. For `CCCCCCCC1CCN(C[C@H](O)c2ccnc3ccc(OC)cc23)CC1` [TCMDC-139640], the “% Inhibition” value was 6.722%. With `CC(=O)C1=NN(c2ccc(C)cc2)C(c2cccs2)N1c1ccccc1` (stereo not drawn) [TCMDC-125627] the “% Inhibition” value was -78.13%. In the case of `CN1CC[C@@H](Oc2cc(NC(=O)Nc3ccccc3Br)ccc2Cl)C1` [TCMDC-136144], the “% Inhibition” value is reported as 79.19%. `O=C(Nc1ccccc1)Nc1cccc(-c2ccc(-c3nc4ccc(C(F)(F)F)cc4[nH]3)cc2)c1` [TCMDC-133151] was tested, and the “% Inhibition” value was -20.54%. With `COc1ccc(C(=O)CCC(=O)N(Cc2ccc(-c3ccc(CNCCc4ccc(S(C)(=O)=O)cc4)cn3)cc2)C2CCN(Cc3ccccc3)CC2)cc1F` [TCMDC-141516] the “% Inhibition” value was 12.43%. In the case of `CCCN(CCCCCCN(CCC)CCc1ccc(O)c(O)c1)CCc1ccc(O)cc1` [TCMDC-131259], the “% Inhibition” value is reported as -3.325%. With `N#Cc1ccc2c(c1)CCN(CCC1CCC(NC(=O)/C=C/c3c[nH]c4c(Br)cccc34)CC1)CC2` (stereo not drawn) [TCMDC-139672] the “% Inhibition” value was -4.951%. In the case of `COc1ccc2nccc([C@@H](O)CN3CCC(NCc4ccc5c(c4)nnn5C(C)C)CC3)c2c1` [TCMDC-141011], the “% Inhibition” value is reported as -16.76%. `COc1ccc(S(=O)(=O)Nc2cc(C)cc(Br)c2OC)cc1N1CCN(C(=O)C(Cl)(Cl)Cl)CC1` [TCMDC-139808] was tested, and the “% Inhibition” value was 8.102%. For `Cc1nc2ccc(S(=O)(=O)Nc3ccc(C(=O)N[C@@H](CCC(=O)O)C(=O)O)cc3)cc2c(=O)[nH]1` [TCMDC-137978], the “% Inhibition” value was -10.92%. For `CC(=O)c1c(Nc2c(C)cc(C)cc2C)oc(C)cc1=O` [TCMDC-125654], the “% Inhibition” value was 7.725%. `O=C(/C=C/c1ccc(Cl)c(Cl)c1)N1CCC(CN2CCC(c3cn(CC(=O)N4CCCCC4)c4ccccc34)CC2)CC1` [TCMDC-134193] was tested, and the “% Inhibition” value was 103%. `COc1ccc(NS(=O)(=O)c2ccc(C(=O)Nc3ccc(C(F)(F)F)cc3)cc2)cc1N1CCN(CC2CC2)CC1` [TCMDC-141778] was tested, and the “% Inhibition” value was -16.52%. In the case of `CCC(C)NC(=O)CN1CN(c2ccccc2)C2(CCN(C(=O)c3ccc(-c4ccccc4)cc3)CC2)C1=O` (stereo not drawn) [TCMDC-125175], the “% Inhibition” value is reported as -41.83%. `O=C(c1ccc([N+](=O)[O-])o1)N1CCN(c2nc3c(Cl)cccc3s2)CC1` [TCMDC-124316] was tested, and the “% Inhibition” value was 86.16%. In the case of `CCOC(=O)c1[nH]c(-c2ccccc2)nc1NC(=S)NC1CCCCC1` [TCMDC-131430], the “% Inhibition” value is reported as 5.591%. For `CN1CCN(c2ccnc3ccc(NC(=O)Cc4ccc5ccccc5c4)cc23)CC1` [TCMDC-139351], the “% Inhibition” value was 4.671%. With `NC(N)=NCC=C(c1ccccc1)c1ccccc1` [TCMDC-137566] the “% Inhibition” value was 51.32%. In the case of `CC(C)CNCc1ccc(-c2ccccc2CNC2CCN(Cc3ccccc3)CC2)cc1` [TCMDC-140470], the “% Inhibition” value is reported as 78.66%. `COc1cc(NC(=O)Nc2cc(C)nc3ccccc23)cc(OC)c1` [TCMDC-139821] was tested, and the “% Inhibition” value was 78.53%. In the case of `O=C(CSc1ccc(Cl)cc1)NC1CCC(CN2CCC(c3c[nH]c4ccccc34)CC2)CC1` (stereo not drawn) [TCMDC-139953], the “% Inhibition” value is reported as -2.163%. `COc1ccc(CCNCCCCCCNCCc2ccc(OC)c(OC)c2Cl)c(Cl)c1OC` [TCMDC-131261] was tested, and the “% Inhibition” value was 103.5%. `CCN1CCC(N(CCCCCCc2ccc(C(F)(F)F)cc2)C(=O)Cn2c(CCc3cccc(F)c3F)cc(=O)c3ccccc32)CC1` [TCMDC-141339] was tested, and the “% Inhibition” value was 43.24%. With `O=C(Cn1c(CCc2cccc(F)c2F)nc(=O)c2cccnc21)N(Cc1ccc(-c2ccc(C(F)(F)F)cc2)cc1)C1CCN(C2CCOCC2)CC1` [TCMDC-136501] the “% Inhibition” value was 53.37%. For `COc1ccc(NC(=O)/C=C/c2ccccc2Cl)cc1OCCN1CCC(NCc2ccccc2)CC1` [TCMDC-140746], the “% Inhibition” value was -31.11%. For `COc1ccc2c(c1)[nH]c1c(/C=C/c3ccc([N+](=O)[O-])cc3)nccc12` [TCMDC-125486], the “% Inhibition” value was 8.204%. In the case of `Cn1c(N)c(C(=O)CSc2ncc(-c3ccc(F)cc3)n2Cc2ccccc2)c(=O)n(C)c1=O` [TCMDC-125101], the “% Inhibition” value is reported as 12.63%. `Cc1ccc2nc(C)cc(NN=Cc3ccccc3Cl)c2c1` [TCMDC-142062] was tested, and the “% Inhibition” value was -47.12%. `CN1CCN(CCCNCc2cccc(-c3ccc(CNCCc4ccccc4)cc3)c2)CC1` [TCMDC-140643] was tested, and the “% Inhibition” value was 103.5%. With `COc1cccc(-c2csc(C(=O)NCC3CCN(Cc4ccc(C(C)C)cc4)C3)c2)c1` (stereo not drawn) [TCMDC-134439] the “% Inhibition” value was 107.3%. In the case of `CCCC1N=C(N)N=C(N)N1c1cccc([N+](=O)[O-])c1` (stereo not drawn) [TCMDC-131299], the “% Inhibition” value is reported as -55.59%. For `CCCc1cn2c3c(cc(C(=O)N[C@@H](Cc4ccccc4)[C@H](O)CNC4CCCCC4)cc13)N(C)S(=O)(=O)CC2` [TCMDC-135771], the “% Inhibition” value was 15.59%. `COc1cc(OCCCN(C)Cc2ccc(OC)c(OC)c2)ccc1NC(=O)c1cccc2c(=O)c3cccc(F)c3[nH]c12` [TCMDC-131853] was tested, and the “% Inhibition” value was 16.5%. For `CCCO[C@H](C(=O)OC)[C@@H](CC1Cc2ccccc2C1)C(=O)NCCC1=CCCCC1` [TCMDC-140419], the “% Inhibition” value was -16.75%. In the case of `COC(=O)c1sc(-c2ccc(Cl)cc2)cc1N(CCCN1CCC(N2CCCCC2)CC1)S(=O)(=O)c1ccc(C)cc1` [TCMDC-135561], the “% Inhibition” value is reported as 98.34%. In the case of `CC=CCON1C(N)=NC(N)=NC1(C)C` [TCMDC-131381], the “% Inhibition” value is reported as 17.92%. `Cc1sc(N2CCN(C)CC2)nc1C(=O)Nc1ccc(F)cc1C(F)(F)F` [TCMDC-134302] was tested, and the “% Inhibition” value was -2.511%. In the case of `N#Cc1cccc(C(=O)Nc2cccc(-c3ccc(CN4CCCC4)cc3)c2)c1` [TCMDC-132650], the “% Inhibition” value is reported as 24.3%. In the case of `CC(C)[C@H]1CC[C@H](C)C[C@@H]1OC(=O)N[C@@H](Cc1ccc(O)cc1)C(=O)NC1CCN(Cc2ccc(OCCCN(C)C)cc2)C1` (stereo partly drawn) [TCMDC-140497], the “% Inhibition” value is reported as 106.1%.
